# In PubChem BioAssay (NCATS):
# Results filed as inconclusive are left out. Values without a mark were called inactive. Active and inactive are the calls of the source. Calls follow the shape of the dose curve; as a rule, active = well fitted inhibition curve with a large enough effect; inconclusive = small, poorly fitted or top-dose-only effect; inactive = flat fitted curve, though single readings scatter.
# System: CP265
# Experiment: qHTS profiling for inhibitors of Plasmodium falciparum proliferation (AID 504749); also: nearly all actives have a fitted effect of over 60% in size;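 as to activity, negative = inhibition: 0% = DMSO vehicle and full inhibition = artemisinin control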
# Conditions: P. falciparum in erythrocytes, SYBR Green DNA, 72 h; series mostly up to 28.7 µM; activity, negative = inhibition: at the top concentration
# Procedure, shortened: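 P. falciparum-infected erythrocytes (0.3% parasitemia, 2.5% hematocrit final) were exposed to compounds for 72 h at 37 C in 5% CO2, then lysed with SYBR Green buffer overnight at room temperature; parasite DNA fluorescence was normalized to artemisinin and DMSO controls.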
# Potency is read from the fitted curve at half-maximal effect.
SMILES,"activity, negative = inhibition",Potency
O=C1[C@H]2CCCC[C@H]2C(=O)N1CCCCN1CCN(c2nsc3ccccc23)CC1,-1.9%,
C[C@@H]1C[C@H]2[C@@H]3CCC4=CC(=O)C=C[C@]4(C)[C@@]3(F)[C@@H](O)C[C@]2(C)[C@H]1C(=O)CO,1.25%,
CCCCCCCCCCCCCCCC[N+](C)(C)CCN(Cc1ccc(OC)cc1)c1ncccn1,-30% [at 12.8 µM],
CN(C(=O)CN(CCO)CC(=O)N(C)C(C)(C)Cc1ccccc1)C(C)(C)Cc1ccccc1,-16.7% [at 12.8 µM],
C=C(CC)C(=O)c1ccc(OCC(=O)O)c(Cl)c1Cl,-78.6%,
CCOc1ccc(Cc2nccc3cc(OCC)c(OCC)cc23)cc1OCC,-29.1% [at 12.8 µM],
CNCCC=C1c2ccccc2CCc2ccccc21,,7.94 µM (active)
CCCCN1CCCC1C(=O)Nc1c(C)cc(C)cc1C (stereo not given),-23%,
Cc1cccc(C)c1NC(=O)CN1CCN(CCCC(c2ccc(F)cc2)c2ccc(F)cc2)CC1,-22.9% [at 12.8 µM],
CCN1CCC[C@H]1CNC(=O)c1c(OC)ccc(Br)c1OC,-28.1%,
Oc1ccc(Cl)c2cccnc12,-14.4%,
CCN1CCN(c2cc3c(cc2F)c(=O)c(C(=O)O)cn3C2CC2)CC1,2.76%,
CC(Cc1cccc(C(F)(F)F)c1)NCCOC(=O)c1ccccc1 (stereo not given),-4.21%,
CC(=O)c1ccc2c(c1)N(CCCN1CCC(CCO)CC1)c1ccccc1S2,-10% [at 12.8 µM],
CCN(CC)C(=O)/C(C#N)=C/c1cc(O)c(O)c([N+](=O)[O-])c1,-26.7%,
